Source: PubChem (National Center for Advancing Translational Sciences (NCATS))
Marburg entry inh = blocks Marburg virus binding to or entry into cells; Potency, µM (titrated, usually from 37.8 µM), for the others: top-dose activity change, negative = inhibition, hits mostly inhibitors; 1.8% of 300,000 active; Marburg virus pseudotyped entry inhibition, cell reporter; calls by dose curve; tested in HEK293 cells; further: potency means the concentration at half of the fitted maximal effect
VACV Venus inh = inhibitors of vaccinia virus (Venus reporter); Vaccinia virus Venus reporter expression, fluorescence; Potency, µM (doses to about 36.5 µM), for the others: top-dose activity change, negative = inhibition, usual class: inhibitors; 0.46% of 330,000 active; AID 720580; calls by dose curve; tested in A549 cells; further: potency means the concentration at half of the fitted maximal effect; nearly all actives have a fitted effect of over 30% in size
LASV entry inh = inhibitors of Lassa virus binding or cell entry. Potency, µM (titrated, usually from 37.9 µM), for the others: at the highest dose activity change, negative = inhibition, usual class: inhibitors. Lassa virus pseudotype entry inhibition, cell reporter. 1.2% of 300,000 active; calls by dose curve; tested in HEK293 cells; further: potency means the concentration at half of the fitted maximal effect; nearly all actives have a fitted effect of over 50% in size
FMDV inh = foot and mouth disease virus antiviral activity; FMDV antiviral cell-based qHTS; Potency, µM (highest dose often 57.9 µM), for inactives: top-dose activity change, negative = inhibition, hits mostly inhibitors; 1.2% of 410,000 active; AID 1159524; calls by dose curve; tested in HEK293T cells; further: read-out not given here; potency means the concentration at half of the fitted maximal effect; nearly all actives have a fitted effect of over 45% in size
VACV mCherry inh = inhibitors of vaccinia virus infection (mCherry reporter signal); AID 720579; Vaccinia virus mCherry reporter infection, fluorescence; 0.63% of 310,000 active; Potency, µM (doses to about 36.5 µM), for inactives: top-dose activity change, negative = inhibition, actives largely listed as inhibitors; calls by dose curve; tested in A549 cells; further: potency means the concentration at half of the fitted maximal effect; nearly all actives have a fitted effect of over 35% in size
HCMV antiviral = human cytomegalovirus inhibition; HFF cells, HCMV-luciferase reporter, 72 h; stronger effect = lower value; activity change, negative = inhibition, % at 57.5 µM; 4.5% of 410,000 active; AID 1259415; in the data active means activity change below about -60%; inconclusive means no clear call, values can overlap the other calls; inactive means above about -39%
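Steps: HFFs plated, 16 h 37C; compounds added; HCMV-luciferase added to MOI 1 PFU/cell; 72 h 37C; OneGlo reagent, 5 min room temperature; luminescence read, normalized to controls.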
Starred values were filed as active, the others as inactive; i = inactive; ? = inconclusive; · = no result given; [ ] = dose if it differs, or a comment. Rows were chosen to be rich in hits. Some 6.5% of all compounds tested hit in one or more screens of this group. On the % scale 0 is the no-effect control and ±100 the full control effect.

SMILES | Marburg entry inh | VACV Venus inh | LASV entry inh | FMDV inh | VACV mCherry inh | HCMV antiviral
O=C(Nc1cccnc1)c1ccc([N+](=O)[O-])s1 | · | · | · | -12% | · | -84*
COc1ccccc1NC(=O)Cn1c(C)cc(=O)c2cccc(OC)c21 | ? | ? | -19% | 7.1µM* | ? | -10
Cc1ccc2nc(Cl)c3cc(C(=O)NCCCN4CCC(C)CC4)sc3c2c1 | 6%[46.1 µM] | -9% | ? | -13% | -6% | 5
Clc1ccc(C(c2ccc(Cl)cc2)C(Cl)(Cl)Cl)cc1 | · | -21% | · | 3.5µM* | -17% | ·
Cc1ccc(C(=O)C[n+]2cc(-c3ccc(C)cc3)n3c2CCCCC3)cc1 | ? | -24% | ? | 10µM* | -12% | -102*
COc1ccccc1NS(=O)(=O)c1cc(NC(=O)c2ccncc2)ccc1N1CCCC1 | 11µM* | -19% | ? | 43% | -11% | -36
CN(C(=O)c1cc2c(=O)oc3ccccc3c2s1)c1ccc(F)cc1 | -12%[46.1 µM] | -16% | 2%[46.1 µM] | -12% | -14% | -5
Cc1nc2ccc(C(=O)OC(C)C(=O)c3c(C)[nH]c4ccccc34)cc2nc1C (stereo not drawn) | · | 13% | · | · | -18% | ·
CCN(C(=O)C12CC3CC(CC(C3)C1)C2)C1CCS(=O)(=O)C1 (stereo not drawn) | 1% | -12% | 19% | -11% | -16% | -24
COc1cc2c(cc1OC)[C@@H]1N(C)c3ccccc3[C@@]13CCN[C@H]3C2 | · | · | · | · | · | -2
CC(=O)NC(CC(=O)NC(C)c1ccc(Cl)cc1Cl)c1ccccc1 (stereo not drawn) | -16%[46.1 µM] | -8% | -1% | 4% | i | -13
COc1ccc(/C=N/NC(=O)c2ccc(N3CCCC3=O)cc2)cc1 | -13%[46.1 µM] | 6% | ? | 0% | i | -22
CCCCNC(=O)N1CCCN(c2ccc(C#N)cn2)CC1 | -5% | · | · | 5% | · | -65*
Fc1cccc(Nc2ncnc3[nH]ncc23)c1 | · | · | · | -19% | · | ?
O=c1oc(-c2ccccc2)cc2ccccc12 | · | · | · | · | · | 83
CC(C)C(=O)NC(c1cccs1)c1cc([N+](=O)[O-])c2cccnc2c1O (stereo not drawn) | ? | ? | -7% | -25% | 11µM* | ·
CN(C)c1ncc2nc(-c3cccs3)c(=O)n(CCc3ccccc3)c2n1 | · | · | · | 6% | · | ·
COc1ccccc1NC(=S)N(Cc1ccco1)Cc1cc2cc(C)ccc2[nH]c1=O | 4µM* | ? | -12% | -3% | ? | -61*
Cc1cc(NC(=O)Nc2cccc([N+](=O)[O-])c2)no1 | · | · | · | 9% | · | ?
COC(=O)C1CN(C#N)N(c2ccc(Cl)cc2)C12c1ccccc1-c1ccccc12 (stereo not drawn) | ? | ? | 11µM* | 3.5µM* | ? | ·
Cc1ccc(C(C2=C(O)CC(C)(C)CC2=O)C2C(=O)CC(C)(C)CC2=O)s1 (stereo not drawn) | 2% | · | ? | ? | · | -9
Brc1ccc(N/N=C(/N=Nc2nn[nH]n2)c2ccccc2)cc1 | · | 13µM* | · | -23% | ? | -100*
Cc1[nH]nc2nc(SCC(=O)NC3CCCCC3)n(-c3ccc(Br)cc3)c(=N)c12 | · | · | · | ? | · | -89*
CCc1nnc(NC(=O)c2cc(Cl)ccn2)s1 | ? | -11% | -28%[46.1 µM] | 24% | ? | 48
Cc1cccc(-c2cc(NCCc3cccnc3)n3nccc3n2)c1 | · | 11% | · | -13% | -14% | 20
SMILES | Marburg entry inh | VACV Venus inh | LASV entry inh | FMDV inh | VACV mCherry inh | HCMV antiviral
O=c1cc(-c2ccccc2[N+](=O)[O-])oc2ccccc12 | ? | ? | ? | 27% | -20% | -66*
CN(c1ccc(C(=O)O)cc1)S(=O)(=O)c1ccccc1 | 0% | -6% | 19% | -16% | · | 17
COc1ccc(S(=O)(=O)N2CCCCC2)cc1NC(=O)C1COc2ccccc2O1 (stereo not drawn) | 11µM* | -14% | ? | ? | -20% | -1
COc1ccc(NC(=O)c2ccc3c(c2)C(=O)N(Cc2ccncc2)C3=O)cc1S(N)(=O)=O | ? | 2% | -9% | 5% | -8% | -8
O=S1(=O)CCOC[C@H](c2ccccc2)N1Cc1ccc(Cl)cc1Cl | · | -20% | · | · | i | ·
COC1=C(N)C(=O)c2nc(C)ccc2C1=O | ? | 4% | -21% | 10µM* | i | -16
Cc1ccc(Cn2c(C(=O)O)c(CNCc3ccccc3Cl)c3ccc(C)cc32)cc1 | · | ? | ? | ? | ? | 14
